PostGolgi yeast = growth inhibition of a yeast mutant, post-Golgi transport screen. 0.9% of 98,000 active. AID 739. post-Golgi transport phenotypic cell assay. inhibition, % at 10 µM;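 note: yeast cells grown in 1536-well plates; yeast grown about 18 h at 30C before absorbance read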
CYP2C19 act = cytochrome P450 2C19 (human) activation. P33261. recombinant CYP2C19, luciferin-H EGE luminescence; active compounds read high; 0 = fully inhibited enzyme, 1 = untreated enzyme. activation factor at 5 µM. 96,000 tested, under 10 active. AID 1025;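 active = activation factor of at least 2 at 5 µM in the primary screen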;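 note: 0 = wells with 2.5 mM tranylcypromine and 1 = vehicle-only wells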
PostGolgi ctrl = inhibits growth of the yeast control strain | efflux-deficient yeast background strain, growth absorbance A615, 16 h | inhibition, % at 10 µM | 5% of 98,000 active
CYP2C9 inh = inhibitors of human CYP2C9; CYP2C9 Supersomes, luciferin-H conversion, luminescence; inhibition, % at 5 µM; 20% of 96,000 active; AID 777;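 active = blocking of liver enzyme CYP2C9 beyond about 50% at 5 µM, limit read from the data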
Target sequence (P11712 whole entry, looked up): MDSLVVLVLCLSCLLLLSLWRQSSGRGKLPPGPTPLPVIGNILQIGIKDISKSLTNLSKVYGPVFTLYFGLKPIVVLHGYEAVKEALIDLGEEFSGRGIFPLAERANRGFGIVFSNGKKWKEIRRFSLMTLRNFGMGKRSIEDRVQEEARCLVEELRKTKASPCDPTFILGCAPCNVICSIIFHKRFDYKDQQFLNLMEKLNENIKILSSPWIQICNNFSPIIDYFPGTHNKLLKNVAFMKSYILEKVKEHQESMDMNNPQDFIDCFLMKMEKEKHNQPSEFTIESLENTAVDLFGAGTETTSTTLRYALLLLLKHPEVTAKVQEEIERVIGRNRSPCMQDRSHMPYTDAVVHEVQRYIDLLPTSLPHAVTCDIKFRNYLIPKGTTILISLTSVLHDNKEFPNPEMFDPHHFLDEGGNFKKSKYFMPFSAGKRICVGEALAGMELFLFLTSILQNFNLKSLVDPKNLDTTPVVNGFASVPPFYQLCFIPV
CYP2C19 inhib = inhibitors of human CYP2C19. 21% of 96,000 active. inhibition, % at 5 µM. P33261. AID 778. CYP2C19 Supersomes, luciferin-H EGE luminescence, 30 min;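 active = CYP2C19 inhibition above a set limit at 5 µM in the primary screen, cut at about 50% in these data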;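 note: plate controls were negative control wells for no effect and 2.5 mM tranylcypromine positive control for full effect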
CYP2C9 activ = CYP2C9 (human) activation. recombinant CYP2C9, luciferin-H conversion, luminescence; active compounds read high; factor 1 = untreated enzyme, 0 = blocked. AID 1024. P11712. 1.4% of 96,000 active. activation factor at 5 µM;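 active = activation factor of 2 or more for CYP2C9 at a 5 µM dose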;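 note: 0 = sulfaphenazole-blocked wells and 1 = vehicle-only wells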
* marks the source's active call; other numbers are inactive results; . = not tested or not shown. Hits are enriched below; roughly 32% of the tested compounds scored in any of these assays. Cut-off read from the data, not from the text of the source, unless noted: active = inhibition above about 30%; inactive = the rest.

SMILES | PostGolgi yeast | CYP2C19 act | PostGolgi ctrl | CYP2C9 inh | CYP2C19 inhib | CYP2C9 activ
Cc1ccc(C2CC(C(F)(F)F)n3ncc(C(=O)NCc4ccco4)c3N2)cc1 (stereo not drawn) | -9 | 0.7 | 17 | 25 | 26 | 0.7
C=CCNCCCCOc1ccc(OCC)cc1 | -13 | 1 | -2 | 4 | 1 | 1
O=C(CCc1ccc(S(=O)(=O)N2CCOCC2)cc1)Nc1nc(COc2ccccc2)cs1 | 4 | 1 | 5 | 85* | 0 | 0.2
CSc1nnc(Cc2sc(-c3ccccc3)nc2-c2ccccc2)o1 | -10 | 0.1 | 24 | 100* | 89* | 0
CCOc1ccc(NS(=O)(=O)c2ccc(N)cc2)cc1 | -3 | 0.5 | -8 | 70* | 54* | 0.3
COc1ccccc1C(=O)Oc1cc(N)n(S(=O)(=O)c2ccc(C)cc2)n1 | 5 | 0.6 | 7 | 81* | 39 | 0.2
CCCCOC(=O)CSC1=C(C#N)C(c2ccccc2OC)C(C#N)C(=O)N1 (stereo not drawn) | 3 | 0.4 | 15 | 55* | 64* | 0.5
CCCc1cc(C(=O)Cc2ccc(F)cc2)c(O)cc1O | 6 | 0 | 52* | 100* | 98* | 0
CC(/C=N\N1CCN(c2ccc(Cl)cc2)CC1)=C\c1ccccc1 | -7 | 1 | 9 | -2 | 2 | 1
CCOc1cccc(C(=O)NC(=S)Nc2ccc(N3CCCC3)cc2)c1 | -11 | 1.2 | 7 | -5 | -20 | 1
Cc1noc(C)c1COC(=O)CCN1c2ccccc2Sc2ccccc21 | 0 | 0.1 | 5 | 98* | 88* | 0
O=C(O)CCc1c(C(=O)O)[nH]c2ccccc12 | -1 | 0.9 | 2 | 54* | 6 | 0.5
FC(F)(F)c1cccc(NC(=S)NCc2ccccc2)c1 | 3 | 0.4 | 22 | -88 | 63* | 1.9
C(=N\n1cnnc1)/c1cccc(Oc2ccccc2)c1 | -2 | 0.2 | -2 | 57* | 77* | 0.4
CC1CCCCC1NC(=O)Cn1ncc2ccccc21 (stereo not drawn) | -2 | 0.7 | 13 | -2 | 31 | 1
COc1ccc(OC)c(NC(=O)C2CCC(CNc3c(N4CCC(C)CC4)c(=O)c3=O)CC2)c1 (stereo not drawn) | -12 | 0.8 | 1 | -27 | 25 | 1.3
C=CCn1c(SCc2cccc(C#N)c2)nnc1-c1ccccc1O | 6 | 0 | 16 | 39 | 100* | 0.6
COc1cc(C(=O)N2CCN(Cc3ccccc3C(F)(F)F)CC2)cc(OC)c1OC | 1 | 0.8 | 11 | -21 | 23 | 1.2
COc1ccc(C(=O)NCCSCc2ccco2)cc1OC | 4 | 0.6 | 4 | -6 | 37 | 1.1
CCCCCCNC(=O)c1c(O)c2ccccc2[nH]c1=O | -8 | 0.8 | -4 | 28 | 18 | 0.7
Cc1ccc(CN(C#N)c2nc(C)cc(C)n2)cc1 | -1 | 0.6 | 9 | -52 | 44 | 1.5
CC1(C(=O)O)CCC(C(=O)N2CCOCC2)C1(C)C (stereo not drawn) | -4 | 1 | -1 | -8 | 4 | 1.1
CC1(C)CC(=O)C=C(NCc2ccccc2)C1 | -7 | 0.7 | -4 | 3 | 34 | 1
O=C(Nc1ccccc1Cl)N1CCN(c2ccc3nnc(-c4ccc(F)cc4)n3n2)CC1 | 5 | 0.7 | 6 | 66* | 31 | 0.3
COc1ccc(CCNC(=O)CCNS(=O)(=O)c2cccc3nonc23)cc1OC | 19 | 0.3 | 3 | 18 | 72* | 0.8
SMILES | PostGolgi yeast | CYP2C19 act | PostGolgi ctrl | CYP2C9 inh | CYP2C19 inhib | CYP2C9 activ
O=C(Nc1ccc2c(c1)oc1ccccc12)N1CCOCC1 | -3 | 0.6 | 4 | 12 | 36 | 0.9
c1ccc(NCc2nnc3n2CCCCC3)cc1 | 0 | 0.7 | 12 | -1 | 34 | 1
Cc1cc(NC(=O)COC(=O)C2COc3ccccc3O2)no1 (stereo not drawn) | 9 | 0.9 | -3 | 12 | 7 | 0.9
O=C(Nc1ccccc1)N1CCC(C(=O)N(Cc2ccco2)Cc2cccs2)CC1 | -3 | 0.8 | -2 | 30 | 18 | 0.7
CCOc1ccc(-c2cc(N)n(S(=O)(=O)c3ccc(OC)c(OC)c3)n2)cc1 | -3 | 0.6 | 5 | 34 | 40 | 0.7
COC(=O)c1c(C)nc(C)c2c(=O)oc3ccccc3c12 | -4 | 0.9 | 42* | 33 | 14 | 0.7
CC1CCCC(C)N1C(=O)COC(=O)c1ccc(O)cc1 (stereo not drawn) | 3 | 1.2 | 4 | 10 | -16 | 0.9
CC(=O)c1c(C)[nH]c(C(=O)N2CCN(c3ccc(F)cc3)CC2)c1C | 5 | 0.3 | 19 | 0 | 71* | 1
CCOC(=O)c1ccccc1NC(=O)c1cc2sccc2n1C | -1 | 0.2 | 2 | 62* | 79* | 0.4
COc1ccc(CN(Cc2ccccn2)S(=O)(=O)c2ccc(-n3cnnn3)c(OC)c2)cc1 | 0 | 0.1 | -4 | 92* | 89* | 0.1
CC(C)OCP(=O)(c1ccccc1)c1ccccc1 | 8 | 1 | 17 | 2 | 0 | 1
Cc1cc(C(=O)N2CCN(C(c3ccccc3)c3ccccc3)CC2)on1 | 12 | 0.3 | 8 | 77* | 69* | 0.2
O=C(N/N=C/c1ccc(Br)cc1)c1ccccc1-n1cccc1 | -1 | 0.1 | 31* | 54* | 85* | 0.5
COc1ccc(-c2nc(C#N)c(NCc3cccnc3)o2)cc1OC | 4 | 0.7 | 3 | 51* | 32 | 0.5
COc1ccc(CNc2nc3ccccc3n2CCN2CCCCC2)c(OC)c1 | -6 | 0.9 | -5 | 8 | 10 | 0.9
CC1CCN(C(=O)CCNS(=O)(=O)c2ccccc2)CC1 | 2 | 0.5 | 5 | 13 | 54* | 0.9
COC(=O)Cc1ccc2c3ccccc3n(C)c2c1 | -1 | 0.3 | 6 | 4 | 71* | 1
CCOC(=O)c1c(C)nc2c(c(SC)nn2-c2ccccc2)c1N | 7 | 0.8 | -3 | -16 | 24 | 1.2
Cc1ccc(N2CC(c3nc4ccccc4n3C)CC2=O)cc1C (stereo not drawn) | 1 | 0.8 | -6 | -42 | 22 | 1.4
O=C(c1cc2ccccc2o1)c1cccs1 | -2 | 0.5 | 31* | 51* | 49 | 0.5
CCN(CC)CCn1c(NCc2ccc(OC)cc2)nc2ccccc21 | 2 | 1.1 | 5 | -3 | -7 | 1
CN(c1nc2c(c(=O)n(C)c(=O)n2C)n1CC(=O)c1ccccc1)C1CCCCC1 | 4 | 0.5 | 22 | 66* | 46 | 0.3
C=CCOc1ccc(CNc2nn[nH]n2)cc1 | 28 | 0.5 | -2 | 16 | 47 | 0.8
CCn1c(SCC(=O)N/N=C/c2ccc(C)o2)nnc1-c1ccccc1 | -11 | 0.7 | 0 | 2 | 26 | 1

Bioassay records as filed in PubChem BioAssay.
